Measured values: ChEMBL document CHEMBL4513216, “Probing the Open Global Health Chemical Diversity Library for Multistage-Active Starting Points for Next-Generation Antimalarials” (ACS Infect Dis, 2020)
About 2,700 (4%) of roughly 68,000 compounds showed an effect of 50% or more. What follows is part of a selection rich in strong results, with near analogues and random picks from the rest.

test system: Plasmodium berghei; assay: Screen against P. berghei liver stage (PbLuc), transformed with Luciferase, at 2uM; type: functional, HepG2; conditions: tested at 2 uM

SMILES | INHIBITION
COCCN1CCC2(CC1)CC(Nc1ccc(C)nn1)CO2 (centres undefined) | 7.72%
COC(=O)C(C)N1CCCc2cc(OC)ccc2C1 (centres undefined) | 58.69%
CCS(=O)(=O)CC(C)N(C)C(=O)NCCc1cccc(F)c1F (centres undefined) | -4.09%
Cc1nc(CN2CCC3(C2)CN(C(=O)c2conc2C)C3)cs1 | 3.95%
CC(C)c1cc(C2CCCN2C(=O)CN2C(=O)OC(C)(C)C2=O)no1 (centres undefined) | 64.74%
Cc1nc2ccccc2nc1CN1CCCC1Cn1cncn1 (centres undefined) | 53.72%
Cc1ccc(CN2CCC(NC(=O)c3scnc3C)CC2)cc1 | -21.72%
Cc1nc(C(C)Nc2nc3c(s2)c(C)nn3C)n[nH]1 (centres undefined) | 5.48%
O=c1c2cc3c(cc2nnn1Cc1ccccc1Cl)OCCO3 | -15.25%
Cc1ccsc1CNC(=O)CC1CN(C(=O)OC(C)(C)C)C1 | 55.36%
CCn1ccnc1CN1CCN(c2nccc(OC)n2)CC1C (centres undefined) | 72.05%
Cc1ccc(C)c(C(=O)Nc2ccc(OC3CCN(C)CC3)cc2)c1 | 29.71%
CC(C)CN1CCC2(CC1)CN(C(=O)C(C)C)C2 | 16.12%
CCC[C@@H]1CN(Cc2c[nH]c(CC3CCCC3)n2)C[C@H]1C(=O)O | 5.93%
COc1ccc(C(=O)N2CC[C@@H]3[C@H](CC2)N(C)CCS3(=O)=O)cc1 | -17.39%
NC(=O)c1ccccc1-n1cc(-c2cccc(C(=O)O)c2)cn1 | 0.51%
CC(C)c1ccc(CCC(=O)N2CCOCC2c2ncon2)cc1 (centres undefined) | 15.47%
O=C(Nc1cccnc1)C1CCN(c2cc(-n3ccnc3)ncn2)CC1 | 3.38%
CCCn1nccc1C(=O)N1CCN(C2CCc3ccccc3C2)CC1 (centres undefined) | 57.85%
CCCc1cc(CN(C)C2CSCCSC2)n[nH]1 | -71.03%
CC(C)(O)CCc1ccc(C(=O)NCC2CCCOC2)cc1 (centres undefined) | 42.27%
O=C(Nc1nncs1)C1CSCN1C(=O)C1CCCC1 (centres undefined) | -67.78%
COc1nc2c(cc1C(=O)N1CC[C@H](CO)[C@@H](O)C1)CCC2 | 49.02%
O=C1NCC2(CCCN(Cc3cccnc3)C2)Oc2ccccc21 (centres undefined) | 24.06%
COCC(=O)N1CCCC(c2csc(NC(C)=O)n2)C1 (centres undefined) | 15.73%
O=C(NCc1cccnc1N1CCCCC1)c1ccc2cc[nH]c2c1 | 15.75%
O=C(c1cnccn1)N1C[C@@H]2CN(Cc3cccnc3)CCO[C@@H]2C1 | 0.54%

SMILES | INHIBITION
CC(NC(=O)Cn1ccc(=O)n(C)c1=O)c1cc(F)ccc1F (centres undefined) | 16.25%
Cc1cccc(COC[C@@H]2CC[C@H]3[C@H](CCN3C(=O)CC3CC3)O2)n1 | 51.72%
COc1ccc2cc(C(=O)N3CCCCC3Cn3cccn3)[nH]c2c1 (centres undefined) | -28.85%
Cc1nc(C)c(CC(=O)NCc2cccnc2OC2CCCC2)c(=O)[nH]1 | -10.1%
Cn1cc(N2CC3(CCN(Cc4cccnc4)CC3)OCC2=O)cn1 | 54.44%
O=C(c1cc(=O)[nH]c(=O)[nH]1)N1CCCCC1c1nc2cc(F)ccc2[nH]1 (centres undefined) | -18.49%
Cc1cnn(CCNCc2nc(-c3ccccc3Cl)no2)c1 | 73.05%
Cc1cnc2c(S(=O)(=O)NC(=O)C(C)OCC3CC3)cccc2c1 (centres undefined) | 28.97%
CCC(C)C(=O)Nc1ccc(CCN2CCOCC2)cc1 (centres undefined) | 31.65%
O=C(NCCN1CCOCC1)c1cnc(Cc2ccc(F)cc2)s1 | -42.16%
Cc1ccc(C(CCNCCN(C)C)C2CCOC(C)(C)C2)cc1 (centres undefined) | 26.52%
CC(C)N(C)Cc1nnc2n1CCN(Cc1ccncc1)CC2 | -2.32%
CN1CC(=O)N(c2cccc(F)c2)CC12CCN(CCO)C2 (centres undefined) | -15.88%
c1cnc(N2CC[C@@H](OCC3CC3)[C@@H]2Cc2cccnc2)nc1 | 23.21%
CN(C)C(=O)CNC(=O)c1cc2ccccc2nc1N1CCCC1 | 8.74%
CC(=O)N1CC2(CCN(C(=O)c3cccc4[nH]ccc34)CC2)C1 | 3%
Cc1ccc(CNCC2Cn3nnc(-c4cccc(F)c4)c3CO2)o1 (centres undefined) | -17.26%
CCCc1nc(CNC(C)Cn2cccn2)cs1 (centres undefined) | -6.71%
COc1cccc(OCCc2cncc(C(N)=O)c2)c1 | -18.52%
CC1CCCCN1C(=O)c1ccn(COc2ccc(F)cc2)n1 (centres undefined) | -12.84%
Cc1cc(C)nc(N2CCC(c3ccnc(N(C)C)n3)CC2)n1 | -42.91%
c1cc(CN2CCC3(CCOCC3COCC3CC3)CC2)co1 (centres undefined) | 39.18%
CCCc1nnc(NC(=O)N2CCCC(NC(C)=O)C2)s1 (centres undefined) | 52.08%
CCCn1cnc2c1CN(S(=O)(=O)Cc1ccccc1)[C@H](C(=O)OC)C2 | 60.6%
CN(Cc1cccnc1)C[C@H]1OC[C@@H]2CCN(C(=O)C3CC3)C[C@@H]21 | 8.62%
COc1ccccc1CC(C)(C)C(=O)NCC(=O)Nc1cccnc1 | -16.15%
O=C(NCCO)Nc1ccc(Cl)cc1-n1cccc1 | -12.7%
